Screens as filed in PubChem.
An excerpt weighted towards active compounds, which were near 0.58% of everything screened.
TcdB inh – inhibitors of Clostridioides difficile toxin B glycohydrolase; P18177; TcdB glycohydrolase enzymatic assay, plate reader; inhibition, % at 9.99 µM; 350,000 compounds, 0.24% hits; AID 652162; in the data active = inhibition above about 10%
Mtb BioA inh – BioA (M. tuberculosis) enzyme inhibition; inhibition, % at 9.99 µM; AID 602481; purified M. tuberculosis BioA enzyme, plate reader; 360,000 compounds, 0.096% hits; in the data active = inhibition above about 40%
Y pestis TopoI – blocks Yersinia pestis topoisomerase I activity; Y. pestis Topo-I cleavage product accumulation, plate reader; activity, % at 10 µM; 360,000 compounds, 0.064% hits; in the data active = activity above about 50%, passing the limit was not always enough
Vc quorum ag – induces V. cholerae light production without autoinducers; V. cholerae BH1578 lux reporter, luminescence, 6 h; activation, % at 18.7 µM; 350,000 compounds, 0.16% hits; in the data active = activation mostly above about 9.7%, no sharp cut-off
FadD28 FP inh – blocks FadD28 binding to the bisubstrate probe | inhibition, % at 12.5 µM | 360,000 compounds, 0.22% hits | fluorescence polarization; in the data active = inhibition above about 8.5%, passing the limit was not always enough
* hit, by the source's call; i = inactive; . = no result given.

SMILES | TcdB inh | Mtb BioA inh | Y pestis TopoI | Vc quorum ag | FadD28 FP inh
Nc1nonc1C(=O)N/N=C/c1ccc(-c2ccc(Cl)c(C(=O)O)c2)o1 | -1.2 | . | 0.6 | -0.6 | -4.6
C/C(=N\NC(N)=S)c1ccc2c(c1)OCCO2 | 12.3* | . | 4.5 | -2.0 | -1.3
O=C(O)c1ccccc1NC(c1ccccc1)c1ccc(Cl)cc1 (stereo not given) | -0.7 | . | 9.0 | 0.5 | 11.7*
O=C(C[C@@H]1CC[C@H](NS(=O)(=O)c2ccc(F)cc2)[C@H](CO)O1)NCc1ccccc1F | -0.1 | . | . | . | .
O=C(NCc1cccc(Cl)c1)c1ccc(-c2csnn2)cc1 | -0.6 | 2.0 | -5.2 | -0.2 | -0.7
O=C(O)c1cc(N/N=C/c2ccc(-c3ccccc3)cc2)ccc1Cl | -2.8 | 1.6 | -9.1 | i | 19.1*
Cc1ccc(NC(=O)CCl)cc1S(=O)(=O)N1CCCCCC1 | 2.0 | . | 7.2 | -0.4 | -3.5
O=C(c1ccc([N+](=O)[O-])cc1)N1CCN(c2cccc3[nH]ccc23)CC1 | 10.0* | . | -17.3 | 0.1 | -2.0
O=C(NC(=S)NNS(=O)(=O)c1ccccc1)c1cccnc1 | 10.8* | . | 14.5 | -0.1 | -0.9
Nc1ccc(C(=O)Nc2ccc3c(O)cc(S(=O)(=O)O)cc3c2)cc1 | 1.2 | 5.1 | -7.7 | i | 15.2*
Cc1nc2ccccc2nc1OCC(=O)Nc1ccc(F)cc1 | 12.3* | . | 0.1 | -0.4 | -1.1
O=C(C[n+]1cc(-c2ccc(Cl)c(Cl)c2)n2c1CCC2)N1c2ccccc2Sc2ccccc21 | . | . | 17.8 | -0.3 | -11.4
CCCC(=O)Nc1ccc2c(c1)OC[C@H](C)N(C(=O)CC1CC1)C[C@@H](C)[C@@H](OC)CN(C)C2=O | -1.1 | -0.7 | . | . | .
CC(=O)N[C@H]1C=C[C@H](CC(=O)NCC2CCCCC2)O[C@@H]1CO | 0.9 | 0.9 | . | . | .
Cc1onc(-c2c(F)cccc2Cl)c1C(=O)Nc1nnc(C(F)(F)F)s1 | 15.6* | 2.0 | 1.8 | 7.7 | -2.9
Cc1ccc(C(=O)O)cc1-c1ccc(/C=C2\SC(=O)N(CC(=O)Nc3ccccc3)C2=O)o1 | -0.6 | -3.8 | -4.1 | -0.1 | 17.5*
Cc1ccc(CSCCNC(=O)c2ccc(Cl)c(S(=O)(=O)N3CCOCC3)c2)cc1 | . | 9.7 | 11.8 | -0.1 | 33.7*
N#C/C(=C\c1cn(Cc2ccccc2F)c2ccccc12)C(=O)NCc1ccco1 | . | . | 83.4* | -0.4 | -1.7
CCCNC(=O)Nc1ccc2c(c1)C(=O)N(C)[C@@H]1CC[C@H](CC(=O)NC3CCC3)O[C@H]1CO2 | 18.7* | -0.7 | . | . | .
COc1cc(/C=N/Nc2nc3ccccc3[nH]2)cc(OC)c1O | . | . | -19.9 | -0.5 | -0.3
CCCNC(=O)C[C@H]1C[C@@H]2c3cc(NS(=O)(=O)c4ccc(OC)cc4)ccc3O[C@@H]2[C@@H](CO)O1 | . | 0.8 | . | . | .
CCCN1C[C@@H](C)[C@@H](OC)CN(C)C(=O)c2cc(NC(=O)C3CC3)ccc2OC[C@H]1C | 0.3 | -0.4 | . | . | .
CCN1[C@@H]2c3ccc(C4=CCCC4)c(=O)n3C[C@@H]2[C@@H](CO)[C@@H]1C(=O)NCCCN(C)C | -0.3 | . | . | . | .
Cc1cc(C)c2cc(C)c3nnc(SCC(=O)NCc4ccc5c(c4)OCO5)n3c2c1 | . | -0.9 | 11.6 | -0.3 | -1.2
COC(=O)c1ccc(C2C(Oc3ccc(OC)cc3)C(=O)N2CCc2ccc(F)cc2)cc1 (stereo not given) | . | . | 66.9* | i | -0.5
SMILES | TcdB inh | Mtb BioA inh | Y pestis TopoI | Vc quorum ag | FadD28 FP inh
O=C(C[C@@H]1C=C[C@@H](NC(=O)c2ccncc2)[C@@H](CO)O1)NCc1ccncn1 | 0.1 | . | . | . | .
Cc1ccc(NC(=O)CNc2ccccc2N2CCCC2=O)cc1S(=O)(=O)N1CCCCC1 | 1.4 | -0.3 | 5.5 | i | 41.6*
CC1=NN(c2nc(-c3ccc(F)cc3)cs2)C(=O)C1 | . | -3.3 | -14.2 | i | 18.1*
O=C(O)c1cc(N/N=C/c2ccncc2)ccc1Cl | -0.3 | -1.4 | -11.1 | -0.6 | -1.6
COc1cc(/C=C2/C(=O)NN(c3cccc(Cl)c3)C2=O)cc(OC)c1O | -3.8 | 1.9 | -5.0 | -0.4 | 10.8*
CCOc1ccccc1C(=O)NCC(=O)NNC(=O)c1cccc(S(=O)(=O)Nc2ccc(OC)cc2)c1 | 3.0 | . | 6.5 | 536.2* | -3.4
